Screens as filed in PubChem.
This is one part of a sample in which hits are shown more often than they occur.
ST2 IL33 inh: inhibitors of human ST2 (IL1RL1) binding to IL-33. 78,000 tested, 2.3% active. AlphaLISA ST2-Fc/biotin-IL-33 interaction, 1 h. inhibition, % for hits at 17 µM; in the data active = inhibition above about 30%
Target sequence (Q01638 whole entry, looked up): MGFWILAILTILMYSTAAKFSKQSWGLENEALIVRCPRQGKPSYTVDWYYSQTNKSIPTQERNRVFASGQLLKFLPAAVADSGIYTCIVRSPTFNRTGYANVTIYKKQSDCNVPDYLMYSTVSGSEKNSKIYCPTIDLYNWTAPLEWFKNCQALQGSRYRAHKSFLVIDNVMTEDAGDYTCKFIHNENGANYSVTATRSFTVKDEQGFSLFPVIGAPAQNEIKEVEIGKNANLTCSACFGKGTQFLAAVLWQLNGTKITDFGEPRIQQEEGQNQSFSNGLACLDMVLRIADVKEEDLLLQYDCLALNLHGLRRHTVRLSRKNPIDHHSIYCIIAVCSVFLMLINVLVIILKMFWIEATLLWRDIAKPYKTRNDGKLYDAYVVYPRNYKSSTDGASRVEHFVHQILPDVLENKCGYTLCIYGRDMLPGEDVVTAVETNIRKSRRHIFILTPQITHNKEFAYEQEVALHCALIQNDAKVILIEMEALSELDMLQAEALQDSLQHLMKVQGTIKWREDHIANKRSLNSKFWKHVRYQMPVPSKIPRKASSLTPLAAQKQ
* hit, by the source's call; i = inactive; ! = not confirmed by another sample.

SMILES | ST2 IL33 inh
Cc1ccc(C)c(CSC2=NCCN2C(=O)C2CC2)c1 | i
CN(CCn1cccn1)c1nc(-c2cccnc2)nc2c1cnn2C | i
COC(=O)C1=C(C)NC2=C(C(=O)CC(c3ccc(Cl)cc3)C2)C1c1ccc2c(c1)OCO2 (configuration not stated) | i
COc1ccc2cc3cc(C(=O)NCCCN4CCCC4)oc3nc2c1 | 33%*!
Cc1ccc(C(=O)Nc2nc3ccc4sc(C)nc4c3s2)cc1 | 42%*
CCOc1cccc(C2NC(=O)NC(C)=C2C(=O)OCCOC)c1 (configuration not stated) | i
O=C(CSc1nc2c(c(=O)n1-c1ccc(Cl)cc1)SCC2)Nc1cccc(Cl)c1 | i
CN1CCc2oc3ccc(N)cc3c2C1 | i
COCC(C)NC(=O)c1cc(-c2ccc(Br)cc2)on1 (configuration not stated) | i
Fc1ccccc1-c1cnnc(N2CCN(C3CCc4ccccc4C3)CC2)n1 (configuration not stated) | i
Cc1c(C(=O)Cc2ccccc2)n(C)c2ccccc12 | 37%*
N#Cc1c([N+](=O)[O-])cc([N+](=O)[O-])cc1S(=O)(=O)Cc1ccccc1 | i
Cc1cccc(C)c1NC(=O)Nc1ccccc1 | i
COc1ccc(N2C(=O)C(O)=CC2(OC)c2ccccc2)cc1 (configuration not stated) | 45%*
O=C(Nc1ccccc1)c1c[nH]c(=O)n(-c2ccccc2)c1=O | i
COc1ccc(Nc2ncnc3nc[nH]c23)cc1OC | i
O=C(Nc1ccccc1[N+](=O)[O-])c1ccc(S(=O)(=O)N2CCCCC2)cc1 | 35%*
CC1=C(C(=O)OCCc2ccccc2)C(c2ccccc2F)NC(=O)N1 (configuration not stated) | i
O=C(Nc1ccccc1)c1oc2ccccc2c1Cl | i
COc1ccc2cc3cc(C(=O)NC(C)C)oc3nc2c1 | i
Cc1nnc(-c2ccccc2-c2ccc(C(=O)N(C)C)cc2)s1 | i
Cc1nnc(NC(=O)c2ccc(C(C)C)cc2)s1 | 92%*
Nc1ccc(CCc2nc3ccc(N)cc3[nH]2)cc1 | i
Cn1c(=O)c2c(nc(N3CCN(c4ccccn4)CC3)n2Cc2ccccc2F)n(C)c1=O | i
c1cc2c(cc1CN1CCC(N3CCCCCC3)CC1)OCO2 | i
SMILES | ST2 IL33 inh
COc1ccc2nc3oc(C(=O)Nc4cc(Cl)ccc4OC)cc3cc2c1 | i
COc1ccc(CNc2ccc3c(c2)ncn3C2CCCCC2)cc1 | 39%*
CCCc1cc(NCCCCO)n2c(nc3ccccc32)c1C#N | i
CC(C)c1cc(NC2CC(=O)N(CC(C)(C)C)C2)nc(C(F)(F)F)n1 (configuration not stated) | 31%*
CCN(C)c1ccc(/C=C2/C(=O)NN(c3cccc(Br)c3)C2=O)cc1 | 39%*
Clc1ccccc1-c1nc(-c2ccccc2)no1 | i
Cc1sc2c(c1C)c(=O)n(CCc1ccccc1)c(=O)n2Cc1cccnc1 | i
O=C1NCCc2c1[nH]c1ccc([N+](=O)[O-])cc21 | 30%*
COc1ccc2nc3oc(C(=O)Nc4cc(OC)c(OC)c(OC)c4)cc3cc2c1 | i
O=C(CN1C(=O)CC(c2ccccc2)=Nc2ccccc21)Nc1cccc(F)c1 | i
CNC(=O)CN(C1CCCCC1)S(=O)(=O)c1ccccc1 | i
COc1cc(N/C=C(/C#N)c2nc(-c3ccc(F)cc3)cs2)c(OC)cc1Cl | i
COc1cc([N+](=O)[O-])cc(CN2CCN(c3ccccc3F)CC2)c1O | i
CCOC(=O)c1ccc(Nc2ncnc3nc[nH]c23)cc1 | 30%*
COCCNc1nc2c(c(=O)n(C)c(=O)n2C)n1Cc1cccc(Br)c1 | i
CCn1c(CCNC(=O)C(C)(C)C)nc2ccccc21 | i
Cc1[nH]c2ccccc2c1SCCNC(=O)c1ccccc1I | i
COc1cccc(Cn2nc(C(=O)NC3CC3)c3c2CCN(C(=O)CCc2c[nH]c4ccccc24)C3)c1 | i
O=c1/c(=C/c2cccc([N+](=O)[O-])c2)sc2n1CN(c1ccc3c(c1)OCO3)CN=2 | 36%*
Cc1ccc(S(=O)(=O)Nc2ccc(NC(=O)c3ccc(F)cc3)cc2)cc1 | i
COc1cccc(Nc2ncnc3sc4c(c23)CCCC4)c1 | i
CCOC(=O)CNC(=O)N1CCC2(CCCN(CC3CC3)C2=O)C1 (configuration not stated) | i
COC(CN(C(C)=O)C1CCCc2c1[nH]c1ccc(C)cc21)OC (configuration not stated) | i
Cc1ccc(-c2ccc(CCC(=O)O)[nH]2)cc1 | 35%*
O=C(Cc1ccccc1)N(c1ccccc1)c1ccccc1 | i
SMILES | ST2 IL33 inh
Cc1ccc(Cl)cc1NS(=O)(=O)c1cccc2nonc12 | i
O=C(O)CN=C(NS(=O)(=O)c1ccccc1)c1ccc(F)cc1 | i
COc1cccc(CC2CN(C(=O)c3ccccc3N(C)C)CCO2)c1 (configuration not stated) | i
COc1ccc(Nc2c(-c3ccc(O)cc3)nc3cnccn23)cc1 | i
O=C(CCCN1C(=O)S/C(=C\C=C\c2ccccc2)C1=O)Nc1ccc(C(=O)O)cc1 | 32%*
Cc1nn(S(=O)(=O)c2ccccc2[N+](=O)[O-])c(C)c1Sc1ccc([N+](=O)[O-])cc1 | 43%*
COC(=O)c1ccc2c(=O)n3c(nc2c1)SC1CS(=O)(=O)CC13 (configuration not stated) | i
Cc1ccc(N2C(=O)CC(Sc3nc4ccccc4s3)C2=O)cc1 (configuration not stated) | i
O=C(CN1C(=O)CCc2cc(S(=O)(=O)N3CCCC3)ccc21)Nc1ccc(F)c(Cl)c1 | i
CC(=O)NC(=O)c1cc2cc(Br)ccc2oc1=Nc1ccccc1F | i
Cc1nc2cc(CCO)ccc2s1 | i
COc1cccc(OC)c1C(=O)Nc1ccc([N+](=O)[O-])cc1 | i
CNC(=O)CN1CCN(Cc2ccc(F)cc2Cl)C1=O | i
COc1ccc(C(=O)Nc2cccc(NC(=O)c3ccccc3Cl)c2)cc1[N+](=O)[O-] | i
CC(=O)Nc1ccc(N=Cc2cc(Br)cc(Cl)c2O)cc1 | i
CCOc1cc(/C=C2\C(=O)NC(=O)N(c3ccccc3)C2=O)ccc1O | i
CC(C)[C@H]1NC(=O)[C@@H]2[C@@H](NC(=O)NC3CCCCC3)CCN2C1=O | 43%*
CCCN1C(=O)C(=O)c2cc(Br)ccc21 | i
CC(C)Cc1ccc(-c2csc(NC(=O)[C@H]3[C@H]4CC[C@H](C4)[C@H]3C(=O)O)n2)cc1 | i
CN(C)c1oc(-c2ccccc2)nc1S(=O)(=O)c1ccccc1 | i
COCC(C)NC(=O)C1CCN(Cc2cnc(-c3cccc(C)c3)nc2)CC1 (configuration not stated) | i
O=C(CSc1nnc2sc3ccccc3n12)c1ccccc1 | i
COc1c(/C=C2/OC(=O)c3c2cc(C)[nH]c3=O)ccc(Cl)c1Cl | i
CC(C)(C)c1ccc(OCC(O)CN2CCCC2)cc1 (configuration not stated) | i
O=C(Nc1ccc(I)cc1)c1ccccc1[N+](=O)[O-] | i
Cc1noc(C)c1-c1nc(CC(C)C)nn1-c1ccc2c(c1)OCO2 | i
O=C(NC[C@H]1O[C@@H](CO)[C@@H](O)[C@H]1N1CCN(c2cccc(C(F)(F)F)c2)CC1)c1cccs1 | i
Cc1ccc(SCC(=O)Nc2ccc(C)c(OCc3cc(=O)n4cccc(C)c4n3)c2)cc1 | i
Cc1sc2[nH]c(=O)n(-c3ccc(F)cc3)c(=O)c2c1C | i
